Source: PubChem BioAssay (National Center for Advancing Translational Sciences (NCATS))
IL1B secr inh: qHTS for Inhibitors of Inflammasome Signaling: IL-1-beta AlphaLISA Primary Screen. activity change, % at 57.5 µM. THP-1 LPS/ATP IL-1B secretion, AlphaLISA, 16 h; active compounds read low. AID 743279, 2014. 360,000 compounds, 4.7% hits; in the data active = activity change below about -50%; inconclusive = mostly about -30% to -49%
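THP-1 cells pretreated 1 hr with compounds (up to 57.5 uM final), then stimulated with LPS (250 ng/mL final) plus ATP (1.25 mM final); secreted IL-1B measured by AlphaLISA after 16 hr, decreased signal indicating inhibition.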
MCF10A rereplic: A quantitative high throughput screen for small molecules that induce DNA re-replication in MCF 10a normal breast cells; AID 624296, 2012; Potency, µM (top dose mostly 46.1 µM), usual class: activators; MCF 10A DNA re-replication, Hoechst nuclear intensity, 48 h; 350,000 compounds, 2.9% hits; also: nearly all actives have a fitted effect of over 50% in size
SW480 rereplic: A quantitative high throughput screen for small molecules that induce DNA re-replication in SW480 colon adenocarcinoma cells; SW480 DNA re-replication, Hoechst DNA content imaging, 48 h; Potency, µM (titrated, usually from 46.1 µM), hits mostly activators; 340,000 compounds, 1.8% hits; AID 624297, 2012; also: nearly all actives have a fitted effect of over 55% in size
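Image-based DNA-content assay: after two days of treatment, nuclei were labelled with the DNA dye Hoechst and imaged, and hits were compounds raising the count of nuclei showing high fluorescence intensity.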
RORg inh: qHTS for inhibitors of ROR gamma transcriptional activity; Drosophila S2 Gal4-RORgamma UAS-luciferase reporter, 20 h; Potency, µM (doses to about 53.6 µM), usual class: inhibitors; 310,000 compounds, 5.4% hits; Nuclear receptor ROR-gamma (Mus musculus), P51450; also: nearly all actives have a fitted effect of over 60% in size
Target sequence (P51450 whole entry, looked up, the tested form may be a part): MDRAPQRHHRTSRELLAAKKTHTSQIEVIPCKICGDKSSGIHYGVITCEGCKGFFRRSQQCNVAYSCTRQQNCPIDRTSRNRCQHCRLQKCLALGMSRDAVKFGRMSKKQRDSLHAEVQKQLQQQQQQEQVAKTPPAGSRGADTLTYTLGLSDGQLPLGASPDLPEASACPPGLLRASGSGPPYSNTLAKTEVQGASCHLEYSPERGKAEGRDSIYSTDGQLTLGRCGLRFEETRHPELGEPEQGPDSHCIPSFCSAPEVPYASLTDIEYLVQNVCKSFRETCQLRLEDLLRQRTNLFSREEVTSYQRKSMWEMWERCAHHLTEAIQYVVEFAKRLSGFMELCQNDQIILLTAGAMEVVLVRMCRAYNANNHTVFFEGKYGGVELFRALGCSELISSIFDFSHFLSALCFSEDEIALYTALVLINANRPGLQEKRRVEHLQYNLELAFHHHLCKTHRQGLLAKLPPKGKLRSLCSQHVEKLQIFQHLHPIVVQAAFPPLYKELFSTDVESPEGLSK
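Stable Schneider cell line, Gal4 DNA-binding domain fused to ROR gamma, UAS-luciferase. Cmpd 1 hr RT → CuSO4 700 uM final → 20 hr RT → luciferase reagent 10 min → luminescence.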
VP16 counter: VP16 counterscreen qHTS for inhibitors of ROR gamma transcriptional activity; 310,000 compounds, 3.5% hits; AID 2546, 2010; Potency, µM (series often up to 53.6 µM), most hits filed as inhibitors; Drosophila S2 Gal4-VP16 UAS-luciferase, luminescence, 20 h;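 also: Gal4-VP16 expression switched on by copper sulfate through the metallothionein promoter; nearly all actives have a fitted effect of over 50% in size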
Numbers stand for hits; n = inactive; u = inconclusive; x = no result shown; [ ] = remark or other dose. Only some compounds are listed: those with a hit (about 11% of all), similar ones and a draw of the others. Unless noted, calls follow the shape of the dose curve; as a rule, active = well fitted curve in the direction sought with a large enough effect; inconclusive = small, poorly fitted or top-dose-only effect, or another doubt; inactive = no such curve, though single readings can be large; an effect the other way counts as inactive or inconclusive.

SMILES | IL1B secr inh | MCF10A rereplic | SW480 rereplic | RORg inh | VP16 counter
COc1cc(C2CC(=O)Oc3c2c(=O)n(C)c2ccccc32)cc(OC)c1OC (centres undefined) | n | n | n | n | n
CC(=O)c1ccc(NC(=S)N2CCN(c3cccc(Cl)c3)CC2)cc1 | n | n | n | n | u
COc1ccc(C(O)c2nc(-c3cncnc3)cs2)cc1 (centres undefined) | n | x | x | x | x
CC[C@H](C)N | x | x | x | n | n
OCC1CCCN(Cc2cn(Cc3ccccc3)nc2-c2cc3ccccc3o2)C1 (centres undefined) | -61.9 | n | n | n | n
CC(=O)NCc1ccc(S(=O)(=O)N2CCN(S(=O)(=O)c3ccc4ccccc4c3)CC2)cc1 | n | u | n | x | x
COc1cccc(/C=N/NC(=O)c2c(C)nc3ccc(Cl)cn23)c1O | n | u | 0.259µM | 3.16µM | 3.98µM
CCCNC(=O)C1(C)CCCN(C(=O)COCc2ccccc2)C1 (centres undefined) | n | x | x | x | x
COc1nc(N)nc2nc[nH]c12 | -77 | u | n | n | n
COc1ccccc1N1CCN(CC(O)COc2ccc(C)cc2C)CC1 (centres undefined) | -64.7 | u | n | n | n
OCCN1CCN(c2ncnc3c2c(-c2ccccc2)cn3-c2ccc(F)cc2)CC1 | -96.8 | n | n | n | n
O=C(Nc1cccnc1)c1ccc([N+](=O)[O-])o1 | -91.7 | 7.31µM | u | n | u
COc1ccc(Cn2c(=S)[nH]c3cc(C(=O)N4CCN(c5ccccc5)CC4)ccc3c2=O)cc1 | n | n | n | u | n
COc1ccc(CCNC2=CC(=O)CCC2)cc1OC | n | x | x | x | x
O=C(COc1ccc(Cl)cc1Br)Nc1ccccc1N1CCCC1 | n | u | n | x | x
Cc1ccc(NC(=O)c2sc3nc(C)nc(N4CCN(c5ccccn5)CC4)c3c2C)c(C)c1 | -60 | u | n | n | n
O=C(COC(=O)CNS(=O)(=O)c1ccc(Cl)cc1)NC1CCCCC1 | n | n | n | x | x
Cc1cc(=O)oc2ccc(OCC(=O)N(Cc3ccc(F)cc3)Cc3ccco3)cc12 | -61.7 | u | n | u | u
O=C(CCCn1c(=S)[nH]c2ccsc2c1=O)Nc1ccc2c(c1)OCO2 | n | n | n | 12.6µM | n
COc1ccc(-c2nc(CS(=O)CC(=O)NCCCN3CCOCC3)c(C)o2)cc1OC (centres undefined) | n | n | u | n | n
CSc1ncnc2c1ccn2CC(=O)Nc1ccc(C)c(C)c1 | n | n | n | x | x
CCOc1ccc(OCCC(=O)OCC(=O)N2CCN(S(=O)(=O)c3ccc(C)cc3C)CC2)cc1 | n | n | n | x | x
Cc1c(C(=O)N(Cc2ccc(Cl)cc2)C2CCS(=O)(=O)C2)oc2ccccc12 (centres undefined) | -59 | n | n | n | n
CN(C)S(=O)(=O)c1ccc(F)c(C(=O)Nc2ccccc2C(=O)NC2CC2)c1 | n | n | n | x | x
C[C@H](NC(N)=O)C(=O)Nc1ccc(N2CCOCC2)c(S(=O)(=O)Nc2ccc(Cl)cc2)c1 | n | n | n | x | x
SMILES | IL1B secr inh | MCF10A rereplic | SW480 rereplic | RORg inh | VP16 counter
O=C(/C=C(\c1ccccc1)n1cncn1)c1ccccc1 | n | n | n | n | n
O=C1C=CC[C@H](/C=C/C[C@@H](O)C[C@H](O)CCc2ccccc2)O1 | -96.5 | n | u | x | x
O=C(Nc1ncccc1O)c1ccc(OCC2CCCO2)cc1 (centres undefined) | n | n | u | 10µM | u
COc1cc2oc(=O)cc(-c3ccc(-c4ccc(N(C)C)cc4)cc3)c2c(OC)c1OC | n | 1.03µM | n | u | n
COc1ccc(/C=N/NC(=S)SC)cc1OC | n | n | n | 1.58µM | 3.16µM
Cc1nc2cnc(OCc3ccccc3)nc2n(C)c1=O | x | x | x | u | n
CN1C2C=CC(=O)C1C1C(=O)N(c3ccccc3)C(=O)C12 (centres undefined) | -118 | x | x | x | x
CCOC(=O)c1c(C)n(C)c2ccc(OCC(O)CN3CCCCCC3)cc12 (centres undefined) | n | n | n | n | n
COc1ccc2[nH]c3c4c(ccc3c2c1)C(=O)C=CC4=O | -77 | u | 3.3µM | 6.3µM | 8.9µM
O=C(c1ccc2n[nH]nc2c1)N1CCN(c2ccc(C(F)(F)F)cn2)CC1 | n | n | u | x | x
CCOC(=O)c1ccccc1NC(=O)COC(=O)CN1C(=O)NC2(CCCC2)C1=O | n | n | n | n | n
Cc1cccc(NC(=S)NCc2ccc(F)cc2)c1C | n | n | n | 3.55µM | 5.01µM
